Compound activity as filed in PubChem.
Most compounds without a hit are left out; they make up all but 4.2% or so of the library.
Sfp inh – blocks B. subtilis Sfp PPTase activity; Q9F4F7; Biochemical Sfp PPTase activity, qHTS; Potency, µM, hits mostly inhibitors; actives 3.5% (n = 310,000); AID 1490;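 note: the enzyme is Sfp with the accession as filed and its product quenches rhodamine fluorescence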
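Reaction rates are the 30-min fluorescence difference (ex 525, em 598 nm) in wells containing 15 nM Sfp, 5 uM rhodamine-CoA and 12.5 uM BHQ-2-YbbR at pH 7.6 with 10 mM MgCl2.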
TCR act – activators of T cell receptors; primary human leukocytes, anti-CD3, IL-2 HTRF, 48 h; Potency, µM (highest dose often 9.22 µM), most hits filed as activators; 330,000 tested, under 10 active; AID 504894
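Primary human leukocytes receive a-CD3 beads and test compound and are incubated 48 hr. Secreted IL-2 is then assayed by HTRF, measuring 665nm acceptor emission after 320nm excitation of the europium donor.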
ClpP mod – qHTS Assay for Activators of ClpP. actives 1.9% (n = 340,000). purified B. subtilis ClpP, FRET peptide cleavage, 20 min. AID 651965, 2013. ATP-dependent Clp protease proteolytic subunit (Bacillus subtilis (strain 168)), P80244. Potency, µM (titrated, usually from 57.5 µM); active = well fitted falling curve with a large enough effect; inconclusive = small, poorly fitted or top-dose-only effect; inactive = no such curve, though single readings can be large or run the other way; note: the source files actives as falling curves though it sought activators and does not explain the sign; nearly all actives have a fitted effect of over 65% in size
Target sequence (P80244 whole entry, looked up): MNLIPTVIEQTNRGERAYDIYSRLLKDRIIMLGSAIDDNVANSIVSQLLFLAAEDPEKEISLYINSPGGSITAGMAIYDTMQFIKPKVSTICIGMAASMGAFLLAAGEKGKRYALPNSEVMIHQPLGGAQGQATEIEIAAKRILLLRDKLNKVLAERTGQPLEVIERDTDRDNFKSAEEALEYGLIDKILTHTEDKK
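FRET quenching reversal measured ClpP activation: 10 microg/mL B. subtilis ClpP at pH 8 with the FRET-FV decapeptide, read at 430 nm after 320 nm excitation. The 20-min minus 0-min signal was scaled between DMSO/no-enzyme wells and ADEP (5.8 microM final).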
uPA generation – blocks generation of uPA at the cell surface. cell surface uPA generation assay, qHTS. actives 0.31% (n = 330,000). AID 540303. Potency, µM (highest dose often 38.3 µM), most hits filed as inhibitors; active = well fitted inhibition curve with a large enough effect; inconclusive = small, poorly fitted or top-dose-only effect; inactive = no such curve, though single readings can be large or run the other way; tested in mouse RAW 264.7 cells; note: nearly all actives have a fitted effect of over 55% in size
A number is an active result; . = inactive; ? = inconclusive; / = no result shown. Unless noted, calls come from the whole dose curve; as a rule, active = well fitted curve in the direction sought with a large enough effect; inconclusive = small, poorly fitted or top-dose-only effect, or another doubt; inactive = no such curve, though single readings can be large; an effect the other way counts as inactive or inconclusive.

SMILES	Sfp inh	TCR act	ClpP mod	uPA generation
O=C(CN1CCCC1)Nc1c2c(nc3ccccc13)N(Cc1ccccc1)CC2	14.1µM	.	14.1µM	.
COc1ccc(NC(=O)c2ccc3c(c2)CCN3S(=O)(=O)c2ccc(C)cc2)cc1Cl	/	/	.	/
COCCNC(=O)c1ccc(C2SCC(=O)N2Cc2ccco2)cc1 (stereo not drawn)	11µM	.	.	.
CCOC(=O)CNC(=O)CSc1nc2nc(C)c(Br)cc2[nH]1	.	.	.	.
CCCN(C(=O)c1cc2c(s1)-c1ccccc1SC2)c1ccccc1F	/	/	32µM	/
C/C(=C1/C=Nc2ccccc21)c1ccc(N(C)C)cc1	/	/	.	/
COc1ccc(S(=O)(=O)NNC(N)=S)cc1	28µM	.	/	.
C[C@]12O[C@H]1[C@@H](O)C(Br)=C(CO)[C@H]2O	.	/	/	/
Cc1cc(C)c(OCC(=O)N(Cc2ccc(N(C)C)cc2)CC2CCCO2)c(C)c1 (stereo not drawn)	/	/	.	/
Cc1ccc(C(=O)OCC(=O)NCc2ccco2)s1	45µM	.	/	.
COc1ccc(S(=O)(=O)Nc2ccc3c(c2)OCO3)cc1	.	.	.	.
C=Nc1ccc(/C=C/c2ccnc3ccccc23)cc1	/	/	.	/
O=C(CSc1nc2ccccc2s1)Nc1cc(C(=O)O)cc(C(=O)O)c1	56.2µM	.	.	.
O=C1C([N+](=O)[O-])=C(O)c2cccc3cccc1c23	8.9µM	/	/	/
CCS(=O)(=O)Nc1cccc(-c2nc3cccnc3s2)c1	.	.	.	.
COC(=O)c1cc2sccc2n1Cc1c(C)cc(C)cc1C	/	/	.	/
COc1ccc(CNS(=O)(=O)c2ccc(F)c(C(=O)Nc3c(C)cc(C)cc3C)c2)cc1	/	/	.	/
N=C(N)SCCc1cccc(CCSC(=N)N)c1	/	.	.	.
CCOC(=O)CC(=O)CSc1nc(-c2ccc3c(c2)OCO3)cc(C(F)(F)F)c1C#N	.	.	20µM	/
CC(=O)Nc1ccc(-c2cc(-c3ccccc3)nc(-c3ccccc3)n2)cc1	.	.	28.2µM	.
O=C(c1cn(Cc2ccccc2)nc1-c1ccccc1)N1CCN(c2ccccn2)CC1	/	.	.	4.47µM
COc1cc(O)c(C(CC(=O)N2CCCC(C)C2)c2ccc(N(C)C)cc2)c(OC)c1 (stereo not drawn)	.	.	.	.
COc1cc2c(cc1OC)C(COc1ccc(F)cc1)N(C(=O)c1cccc(F)c1)CC2 (stereo not drawn)	/	/	.	/
CCOC(=O)[C@]12CCCC=C1N(CCC1=CCCCC1)C(=O)[C@H](CC(=O)N1CCC(c3ccccc3)CC1)C2	/	/	.	/
CC[C@H](C)[C@@H]1O[C@]2(CC[C@@H]1C)C[C@H]1C[C@H](CC=C(C)[C@@H](O[C@@H]3C[C@H](OC)[C@H](O[C@@H]4C[C@H](OC)[C@H](O)[C@H](C)O4)[C@H](C)O3)[C@@H](C)C=CC=C3CO[C@@H]4[C@@H](O)C(C)=C[C@@H](C(=O)O1)[C@]34O)O2	.	/	/	/
SMILES	Sfp inh	TCR act	ClpP mod	uPA generation
COc1ccc(N2CCN(C(=O)CN3C(=O)NC(C)(c4ccc5ccccc5c4)C3=O)CC2)cc1 (stereo not drawn)	/	.	28µM	.
CC1CN(CCCCOc2ccc3ccccc3c2)CC(C)O1 (stereo not drawn)	.	.	.	.
CC/C(=N\N=C(/CC)c1ccccc1N)c1ccccc1N	/	.	/	.
COc1ccc(C(=O)NCc2ccc3c(c2)CCN3C(C)=O)c(OC)c1	/	/	.	/
Cn1c(=O)c(=O)n(C)c2cc(S(=O)(=O)Nc3ccc(Cl)c(C(F)(F)F)c3)ccc21	/	/	.	/
COc1cccc(OC)c1-c1nn2c(-c3n[nH]c4c3CCC4)nnc2s1	/	/	.	/
CCN(CC)C(=O)c1sc2[nH]c(=S)n(-c3ccccc3)c(=O)c2c1C	79µM	/	.	.
Cc1ccc(NNC(N)=S)cc1Cl	13µM	.	.	.
COc1ccc(-n2ncc(C(C)NS(=O)(=O)c3ccc(C)s3)c2C)cc1 (stereo not drawn)	.	.	.	.
COc1ccc(/C=C(/C(=O)c2cccs2)N2C=CC=CC2=C(C#N)C#N)cc1	3.5µM	.	.	?
Cc1cc(SCC(=O)c2cccc([N+](=O)[O-])c2)nc(=O)[nH]1	45µM	.	.	.
Cc1ccsc1C1CC(=O)OC2=C1C(=O)CC(C)(C)C2 (stereo not drawn)	.	/	/	/
Cc1cc(N(C)C)cc(C)c1/C=C/c1ccnc2ccccc12	/	/	.	/
O=C(Nc1cc2nn(-c3ccccc3)nc2cc1Cl)c1ccco1	.	.	.	.
c1ccc2[nH]c(NC3=NCCC3)nc2c1	.	.	.	.
CC(C)(C)c1cc(=O)n2c(C#N)c(C#N)nc2[nH]1	.	.	28µM	.
CCN(CC)c1cc2c(cc1F)c(=O)c(S(=O)(=O)c1ccccc1)cn2C	/	/	.	/
CCOc1ccc2nc(NCCNC(=O)CC)c(C#N)cc2c1	.	.	?	.
COc1ccc(C2Nc3ccccc3C(=O)N2c2ccc(C)cc2)cc1Cn1nnc2ccccc21 (stereo not drawn)	.	.	32µM	.
CN1CCc2cc3c(c4c2C1CC41CCC(=NO)CC1)OCO3 (stereo not drawn)	.	.	32µM	.
CCOC(=O)C1=C(O)/C(=C/c2cn(CC(=O)N3CCCC3)c3ccccc23)SC1=Nc1ccccc1	32µM	.	.	.
CC1CCN(c2nc3c(S(=O)(=O)c4cccc(Cl)c4)nnn3c3ccsc23)CC1	/	/	22µM	/
Cc1noc2ncnc(Sc3ccc(Br)cc3)c12	.	.	.	/
Cc1cc(N2C(=O)C3C4CCC(C4)C3C2=O)no1 (stereo not drawn)	.	.	/	.
CCCOc1ccc(-c2nnc(-c3cccs3)o2)cc1	.	.	10µM	.
SMILES	Sfp inh	TCR act	ClpP mod	uPA generation
O=c1[nH]c2ccccc2c(O)c1O	0.316µM	.	.	.
CCOC(=O)C1CCCN(C(=O)CN2C(=O)/C(=C/c3ccc(OC)cc3)Oc3ccccc32)C1 (stereo not drawn)	?	.	.	.
COc1ccc(OCC(=O)OCC(=O)NCc2ccco2)cc1	.	.	28µM	.
COc1cc2c(=O)[nH]c3cc([N+](=O)[O-])ccc3c2cc1[N+](=O)[O-]	/	/	.	/
CCOc1ccc(N2CC(C(=O)Nc3ncccc3C)CC2=O)cc1 (stereo not drawn)	.	.	18µM	.
COc1ccc2[nH]c(=O)c(CN(CCN3CCCC3)C(=O)Nc3ccccc3Cl)cc2c1	.	.	32µM	.
O=C(O)c1cc(N2C(=O)C3CC=CCC3C2=O)ccc1NCc1cccnc1 (stereo not drawn)	.	.	31.6µM	.
O=C1CC(c2ccco2)=Nc2ccccc2N1	50µM	.	.	.
CCc1c(O)nc(SCC(=O)N2CCc3cc(OC)c(OC)cc3[C@@H]2C)[nH]c1=O	.	.	.	.
COC(=O)c1ccc(NC(=O)CC2C(=O)N(c3ccccc3)C(=O)N2Cc2ccco2)cc1 (stereo not drawn)	/	/	.	/
CC(=O)Nc1nc2n(n1)C(c1ccc(Cl)cc1)C=C(C)N2 (stereo not drawn)	56µM	.	3.2µM	.
Cc1nc(/C(N)=N/OC(=O)Cc2ccccc2)no1	.	.	/	.
COc1ccccc1NS(=O)(=O)c1cc(NC(=O)c2ccncc2)ccc1N1CCCC1	14.1µM	.	/	.
CCc1ccc(CNC(=O)c2ccc(CSc3nc4ccncc4n3Cc3ccc(OC)cc3)cc2)cc1	/	/	.	/
CCOC(=O)C1=C(N)Oc2c(c(=O)[nH]c3ccccc23)C1c1ccccc1 (stereo not drawn)	20µM	.	.	/
COc1ccc2ccccc2c1C1CC(=O)N2CN(Cc3ccco3)CSC2=C1C#N (stereo not drawn)	5.6µM	.	.	.
O=C(Cc1ccc(N2CCNC2=O)cc1)N1CCCC(Nc2cccc(F)c2)C1 (stereo not drawn)	.	.	.	1.4µM
COc1ccc(-n2c(SCC(=O)Nc3ccc(Br)cc3)nc(O)cc2=O)cc1	.	.	25µM	.
